# Several values for one entry are separate records, joined by “and”; a condition that tells them apart may be missing. Identical values can stand only once. Screen size: about 6,400 compounds; about 610 (9.5%) were called active. Rule as the data show it: active = activity change below about -70%; inconclusive = no clear call, values can overlap the other calls; inactive = above that. Only a selection was taken, and actives are over-represented in it overall. Where a structure was tested more than once in an assay, its records may differ in their call.
# Test: T. gondii ME49Luc in HeLa cells, luciferase assay, 72 h, no IFN-y (AID 1259421)
# Details: stronger effect = lower value, concentration not given here
row,Structure (SMILES),"activity change, negative = inhibition"
1,COc1cccc(Nc2ncnn3ccc(CN4CC[C@@H](N)[C@H](O)C4)c23)c1,-86.2% (active)
2,c1ccc(-c2ccc(C(c3ccccc3)n3ccnc3)cc2)cc1 (stereo not drawn),-68.3% (inactive) and -81.5% (active)
3,NC(CC(F)C(=O)O)C(=O)O (stereo not drawn),4.86% (inactive)
4,CC[C@@H]1C(=O)N(C)c2cnc(Nc3ccc(C(=O)NC4CCN(C)CC4)cc3OC)nc2N1C1CCCC1,-62.8% (inactive)
5,CCC[C@@H](N[C@@H](C)C(=O)N1[C@@H](C(=O)O)C[C@@H]2CCCC[C@@H]21)C(=O)OCC,10.1% (inactive)
6,[Cl][Ru]([Cl])([Cl])[Cl].c1ccc2[nH]ncc2c1.c1ccc2[nH]ncc2c1,8% (inactive)
7,O=C(O)CCCN1CCC(O[C@@H](c2ccc(Cl)cc2)c2ccccn2)CC1,24.8% (inactive)
8,COc1ccc(CN(CCN(C)C)c2ncccn2)cc1,10.1% (inactive) and 11.2% (inactive)
9,CC1=C(CC(=O)O)c2cc(F)ccc2/C1=C\c1ccc(S(C)=O)cc1 (stereo not drawn),13.1% (inactive) and -5% (inactive)
10,CC1(C)O[C@@H]2CC3C4CCC5=CC(=O)CCC5(C)C4(F)C(O)CC3(C)[C@]2(C(=O)CCl)O1 (stereo partly drawn),-3.24% (inactive) and 2.55% (inactive)
11,FC(F)(F)c1ccc(/C=C/c2nc(COc3ccc(CCCCn4ccnn4)cc3)co2)cc1,-18% (inactive)
12,CCOCCn1c(C2CCN(CCc3ccc(C(C)(C)C(=O)O)cc3)CC2)nc2ccccc21,20.9% (inactive)
13,CC(C)Oc1ccc(-c2cnc3c(-c4ccnc5ccccc45)cnn3c2)cc1,-49.1% (inactive)
14,C/C(=C\c1csc(C)n1)[C@@H]1C[C@@H]2O[C@]2(C)CCC[C@H](C)[C@H](O)[C@@H](C)C(=O)C(C)(C)[C@@H](O)CC(=O)N1,-94.8% (active)
15,C[C@H]1CCO[C@H]2Cn3cc(C(=O)NCc4ccc(F)cc4F)c(=O)c(O)c3C(=O)N21,25.9% (inactive)
16,CN1N=C(C(N)=O)CCC1=O,5.39% (inactive)
17,CC[C@H](CO)Nc1nc(NCc2ccccc2)c2ncn(C(C)C)c2n1,-9.71% (inactive)
18,O=C(NCCCCN1CCOCC1)c1cc2ccccc2o1,0.553% (inactive)
19,CCCCCCCCCCOc1cc2c(=O)c(C(=O)OCC)c[nH]c2cc1OCC,30.1% (inactive)
20,OCC1OC(n2cnc3c(NC4CCCC4)ncnc32)C(O)C1O (stereo not drawn),1.64% (inactive)
21,Oc1cccc(-c2c3nc(c(-c4cccc(O)c4)c4ccc([nH]4)c(-c4cccc(O)c4)c4nc(c(-c5cccc(O)c5)c5ccc2[nH]5)C=C4)C=C3)c1,8.49% (inactive)
22,O=C(O)c1c(Sc2ccccc2)c2cc(Cl)ccc2n1Cc1ccc(Cl)cc1,-5.44% (inactive) and 8.39% (inactive)
23,C[C@]12CCC3c4ccc(O)cc4CCC3C1C[C@@H](O)[C@@H]2O (stereo partly drawn),-4.22% (inactive)
24,CCCCN(CCCC)CCC(O)c1cc2c(Cl)cc(Cl)cc2c2cc(C(F)(F)F)ccc12 (stereo not drawn),-83% (active)
25,Cc1nccn1CC1CCC2C(C1=O)c1ccccc1N2C (stereo not drawn),8.1% (inactive)
26,CN1[C@@H]2CC[C@@H]1CC(OC(c1ccccc1)c1ccccc1)C2 (stereo partly drawn),11.3% (inactive)

row,Structure (SMILES),"activity change, negative = inhibition"
1,N#C/C(=C/c1ccc(O)c(O)c1)C(=O)NCCCCc1ccccc1,28.9% (inactive)
2,Oc1ccc([C@@H]2Oc3ccc(O)cc3[C@@H]3CCC[C@@H]32)cc1,6.56% (inactive)
3,Clc1ccc(CO/N=C(\Cn2ccnc2)c2ccc(Cl)cc2Cl)c(Cl)c1,-81.5% (active) and 40% (inactive)
4,CC(C)CN(C[C@@H](O)[C@H](Cc1ccccc1)NC(=O)O[C@H]1CCOC1)S(=O)(=O)c1ccc(N)cc1,0.811% (inactive)
5,O=C1N[C@@H]2[C@@H](O)[C@@H](O)[C@H](O)[C@@H](CO)N2C1=O,11.7% (inactive)
6,COc1ccc(CN2C(=O)C(=O)c3cc(OC(F)(F)F)ccc32)cc1,-31.8% (inactive)
7,Cc1nc(NC(=O)N2CCC[C@H]2C(N)=O)sc1-c1csc(C(C)(C)C)n1,17.5% (inactive)
8,Cc1ccc(C(=O)N(CCCN)[C@@H](c2oc3cc(Cl)ccc3c(=O)c2Cc2ccccc2)C(C)C)cc1,-80.4% (active)
9,O=c1cc(-c2ccccc2)oc2cccc(O)c12,21.2% (inactive)
10,CC(C)n1nc(-c2ccc3oc(N)nc3c2)c2c(N)ncnc21,-74.3% (active)
11,CCC(C(N)=O)c1ccccc1 (stereo not drawn),-4.72% (inactive)
12,O=C(O)c1ccc2c(c1)nc(Nc1cccc(Cl)c1)c1ccncc12,-81.6% (active)
13,CCCC(CCC)C(=O)OC1C[C@H]2CC[C@@H](C1)[N+]2(C)C (stereo partly drawn),9.62% (inactive)
14,CCC1=C[C@@H]2CN(C1)Cc1c([nH]c3ccccc13)[C@@](C(=O)OC)(c1cc3c(cc1OC)N(C)[C@H]1[C@@](O)(C(=O)OC)[C@H](OC(C)=O)[C@]4(CC)C=CCN5CC[C@]31[C@@H]54)C2,-61.1% (inactive)
15,COc1ccc2cccc(N3CCN(CCNC(=O)c4ccc(F)cc4)CC3)c2c1,40.8% (inactive) and 23.4% (inactive)
16,C[C@H](N)C(=O)N[C@@H](C)P(=O)(O)O,9.38% (inactive)
17,COc1ccc(NC(=O)c2ccc(C(=N)N(C)C)cc2)c(C(=O)Nc2ccc(Cl)cn2)c1,-0.285% (inactive)
18,CC(=O)O[C@H]1Cc2ccccc2N(C(N)=O)c2ccccc21,8.82% (inactive)
19,CCOCc1nc2c(N)nc3ccccc3c2n1CC(C)(C)O,18.1% (inactive)
20,Cc1nccc2[nH]c(=O)ccc12,4.39% (inactive)
21,Ic1cc(-c2ccccc2)ncn1,1.75% (inactive)
22,CCCCC(C)(C)[C@H](O)/C=C/[C@H]1[C@H](O)CC(=O)[C@@H]1C/C=C\CCCC(=O)O,16.3% (inactive)
23,C=C1/C(=C/C=C2/CCC[C@]3(C)[C@@H]([C@H](C)CCCC(C)C)CC[C@@H]23)C[C@@H](O)C[C@@H]1O,-75.5% (active)
24,CC(=O)NCC(=O)N1[C@@H]2CC[C@H]1c1ccc(Nc3ncc(C(F)(F)F)c(NC4CCC4)n3)cc12,-73.8% (active)
25,Cc1cn(C2CC(N=[N+]=[N-])C(CO)O2)c(=O)[nH]c1=O (stereo not drawn),10.1% (inactive)
26,COc1cc(OC)c2c(c1)OC(c1ccccc1)CC2=O (stereo not drawn),34.9% (inactive)

row,Structure (SMILES),"activity change, negative = inhibition"
1,O=c1cc[nH]c(=O)[nH]1,14.2% (inactive)
2,COc1cc(OC)c2c(=O)cc(-c3ccccc3)oc2c1,147% (inactive)
3,O=C(O)c1ccc2nc(-c3cc(Cl)cc(Cl)c3)oc2c1,84.3% (inactive)
4,Cc1ccccc1N=Nc1ccc(NC(=O)c2ccnn2C)c(C)c1,-4.39% (inactive)
5,CC(C)(C)OC(=O)N[C@H]1CCCCC/C=C\[C@@H]2C[C@@]2(C(=O)NS(=O)(=O)C2CC2)NC(=O)[C@@H]2C[C@@H](OC(=O)N3Cc4cccc(F)c4C3)CN2C1=O,19.7% (inactive)
6,N=C1CCCN1Cc1[nH]c(=O)[nH]c(=O)c1Cl,3.86% (inactive)
7,C[C@H]1CN(C[C@H](Cc2ccccc2)C(=O)NCC(=O)O)CC[C@@]1(C)c1cccc(O)c1,4.96% (inactive)
8,c1cc2c(cc1C1CCCCC1)c1c3n2CCNC3CCC1 (stereo not drawn),23.6% (inactive) and 27.3% (inactive)
9,Oc1c(Br)cc(Br)c2cccnc12,-63.3% (inactive)
10,Cc1cc(OCC(=O)O)cc(C)c1Cc1ccc(O)c(C(C)C)c1,1.47% (inactive)
11,C[C@@H]1O[C@@]2(CS1)CN1CCC2CC1 (racemic),6.56% (inactive)
12,CC(C)ON([C@@H](C(=O)NO)C(C)C)S(=O)(=O)c1ccc(-c2ccccc2)cc1,-87.2% (active)
13,c1cnc2cc3c(cc2n1)C1CNCC3C1,5.57% (inactive)
14,COc1ccc(-c2cc(=O)c3c(O)c(OC)c(OC)c(OC)c3o2)cc1OC,-10.2% (inactive)
15,CCCC(=O)Nc1cccc(NC(=O)c2ccccc2Br)c1,17.4% (inactive)
16,CC/C=C\C/C=C\C/C=C\C/C=C\C/C=C\C/C=C\CCC(=O)OCC,4.98% (inactive)
17,CCN(CC)c1ccc(C(=C2C=CC(=[N+](CC)CC)C=C2)c2ccccc2)cc1,-79.9% (active)
18,CCC(=O)c1ccc(OCC(O)CN2CCN(c3ccccc3)CC2)cc1 (stereo not drawn),9.53% (inactive)
19,N#C/C(=C/c1ccc(O)c(O)c1)C(=O)NCCCc1ccccc1,-10.8% (inactive)
20,Cc1cn(-c2cc(NC(=O)c3ccc(C)c(Nc4nccc(-c5cccnc5)n4)c3)cc(C(F)(F)F)c2)cn1,-85.2% (active) and -76.5% (active)
21,CCC(C)C(=O)OC1CC(C)C=C2C=CC(C)C(CCC(O)CC(O)CC(=O)O)C21 (stereo not drawn),7.4% (inactive)
22,C=C1/C(=C\C=C2\CCC[C@]3(C)[C@@H]([C@H](C)CCCC(C)C)CC[C@@H]23)C[C@@H](O)C[C@@H]1O,-54.9% (inactive)
23,Cc1ccccc1-c1cc(N2CCN(C)CC2)ncc1N(C)C(=O)C(C)(C)c1cc(C(F)(F)F)cc(C(F)(F)F)c1,-80.1% (active)
24,Nc1ncnc2nc(-c3ccc(N4CCOCC4)nc3)cc(-c3cccc(Br)c3)c12,-21.2% (inactive) and -9.62% (inactive)
25,O=C(O)[C@H](O)[C@@H](O)[C@H](O)[C@H](O)CO,-60.2% (inactive)
26,CCCCCCCCCC(=O)N[C@@H](Cc1c[nH]c2ccccc12)C(=O)N[C@H](CC(N)=O)C(=O)N[C@@H](CC(=O)O)C(=O)N[C@@H]1C(=O)NCC(=O)N[C@@H](CCCN)C(=O)N[C@@H](CC(=O)O)C(=O)N[C@H](C)C(=O)N[C@@H](CC(=O)O)C(=O)NCC(=O)N[C@H](CO)C(=O)N[C@@H]([C@@H](C)CC(=O)O)C(=O)N[C@@H](CC(=O)c2ccccc2N)C(=O)O[C@@H]1C,5.37% (inactive)
